Assay results: PubChem BioAssay AID602281 (The Scripps Research Institute Molecular Screening Center, 2012)
Where “and” joins values, the source holds several entries; their conditions need not be identical. Equal entries are not always repeated. About 2,900 (0.81%) of roughly 360,000 compounds were called active.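 The calls were made as follows: active = inhibition above the mean inhibition across every tested compound plus 3 SD (cut at about 22% in these data); inactive = the rest.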 What follows is part of a selection rich in actives, with near analogues and random picks from the rest. More than one record can exist for a structure, and the calls need not agree.

target: Perilipin-5 (Homo sapiens) + 1-acylglycerol-3-phosphate O-acyltransferase ABHD5 (Homo sapiens) (UniProt Q00G26+Q8WTS1); assay: blockers of ABHD5 binding to perilipin-5 – cell lysate, split luciferase complementation, luminescence, primary screen (AID 602281);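 also: 0% = DMSO only wells and the 100% control is not disclosed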; conditions: Split G. princeps luciferase complementation, 4 h, at 4 µM, stronger effect = higher value
Sequence (Q00G26 whole entry, looked up): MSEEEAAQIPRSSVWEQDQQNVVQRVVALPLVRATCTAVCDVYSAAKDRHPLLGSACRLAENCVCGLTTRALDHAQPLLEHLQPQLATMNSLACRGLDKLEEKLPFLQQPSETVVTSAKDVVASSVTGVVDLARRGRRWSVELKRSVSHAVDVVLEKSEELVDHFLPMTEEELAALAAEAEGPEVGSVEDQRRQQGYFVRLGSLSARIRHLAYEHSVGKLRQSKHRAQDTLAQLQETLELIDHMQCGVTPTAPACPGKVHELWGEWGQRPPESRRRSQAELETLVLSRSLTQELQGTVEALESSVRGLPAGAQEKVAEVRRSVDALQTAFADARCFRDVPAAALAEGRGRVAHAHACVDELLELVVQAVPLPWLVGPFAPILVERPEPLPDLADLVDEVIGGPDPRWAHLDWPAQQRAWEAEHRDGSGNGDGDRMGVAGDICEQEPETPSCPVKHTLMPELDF
Sequence (Q8WTS1 whole entry, looked up): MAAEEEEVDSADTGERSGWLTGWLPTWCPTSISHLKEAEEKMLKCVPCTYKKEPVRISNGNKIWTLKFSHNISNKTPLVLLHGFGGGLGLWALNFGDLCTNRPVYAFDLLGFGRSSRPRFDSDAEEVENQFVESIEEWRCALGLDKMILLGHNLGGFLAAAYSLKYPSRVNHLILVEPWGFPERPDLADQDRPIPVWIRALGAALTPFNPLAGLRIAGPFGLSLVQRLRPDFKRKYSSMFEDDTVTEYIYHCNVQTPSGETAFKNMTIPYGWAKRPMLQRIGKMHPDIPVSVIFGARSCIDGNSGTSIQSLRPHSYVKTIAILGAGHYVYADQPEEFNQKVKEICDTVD

SMILES | inhibition
O=C(CCN1CCc2ccccc2C(O)(c2ccccc2)C1)c1ccc2c(c1)OCCO2 (stereo not given) | 40.8% (active)
CCOc1ccccc1NC(=S)C(=C([O-])c1ccc2c(c1)OCCO2)[n+]1ccc(CC)cc1 | -7.74% (inactive)
O=C(NCCCN1CCOCC1)C1CCCN(S(=O)(=O)N2CCCCC2)C1 (stereo not given) | -6.18% (inactive)
O=C(CNC(=O)C12CC3CC(CC(C3)C1)C2)OCC(=O)N1CCCCC1 | -6.36% (inactive)
O=C(NC1=CC(=O)c2ccccc2C1=O)c1ccccc1 | 84.6% (active)
CCC(C(=O)Nc1c(C)cccc1C)n1c(-c2cc(C)cs2)nc2ccccc21 (stereo not given) | -1.93% (inactive)
CCN(C(=O)CSc1nnnn1-c1ccccc1OC)C1CCS(=O)(=O)C1 (stereo not given) | 0.5% (inactive)
CC(=O)Nc1ccc(NC(=O)c2ccc3c(c2)C(=O)N(c2ccccc2C)C3=O)cc1 | 6.37% (inactive)
COC(=O)CN(c1nc(C)c(Cl)c(OC)n1)S(=O)(=O)c1ccc(C)cc1 | -6.3% (inactive)
COC(=O)C1=C(C)NC2=C(C(=O)c3ccccc32)C1c1ccc(-c2ccc(C(=O)O)cc2)o1 (stereo not given) | 17.7% (inactive)
CCCCCNC(=O)C1C(=O)Nc2ccccc2C(=O)N1C(C)(C)C (stereo not given) | 4.37% (inactive)
OCc1ccc(-c2ccccc2)c(-c2ccccc2)c1 | -5.6% (inactive)
COc1cccc(-c2sc3ccc(OC)cc3c2-c2ccc(OCCN3CCCCC3)cc2)c1 | 14.8% (inactive)
COc1ccccc1C1/C(=C(/O)c2ccc(C)cc2)C(=O)C(=O)N1Cc1ccco1 (stereo not given) | 28.4% (active)
O=C(Nc1ccccc1)c1nnsc1S(=O)(=O)c1ccc(Cl)cc1 | 58.3% (active)
Cc1ccc(S(=O)(=O)N[C@H](CO)C(C)C)cc1 | 2.76% (inactive)
CCc1ccc(-c2cc(C(=O)NN3CCN(C)CC3)c3ccccc3n2)cc1 | 11.1% (inactive)
CC1Cc2ccccc2N1CC(=O)Nc1ccc(S(N)(=O)=O)cc1 (stereo not given) | 26.1% (active)
CCCCN1C(N)=NC[C@@H]1CC1CCCCC1 | 10.6% (inactive)
CCOc1ccc2nc(Cl)c(C3CC(c4ccccc4)=NN3C(=O)c3cccs3)cc2c1 (stereo not given) | -5.74% (inactive)
Cc1cc(NC(=O)COC(=O)COc2ccc(Cl)cc2C)c([N+](=O)[O-])cc1C | 4.5% (inactive)
Cc1c(CCOC(=O)c2cc([N+](=O)[O-])ccc2Cl)sc[n+]1CCCCS(=O)(=O)[O-] | 7.78% (inactive)
Oc1ccc2ccccc2c1N=Nc1nccs1 | 22.1% (active)
O=C(CN1CCN(c2ccccc2F)CC1)c1ccc2c(c1)OCO2 | 1.72% (inactive)
COC(=O)Nc1ccc(S(=O)(=O)N(C)CC(F)(F)C(F)F)cc1 | 4.74% (inactive)
CCOC(=O)N1CCN(S(=O)(=O)c2ccc3c(c2)C(C)C(=O)N3)CC1 (stereo not given) | 2.99% (inactive)
COC(=O)C1(C)NC(c2ccccc2OC)C2C(=O)N(c3ccccc3)C(=O)C21 (stereo not given) | 69.3% (active)
C=CCC[C@H](CCCCC)OC(=O)/C=C/[C@H](O)[C@@H](O)C[C@@H](O)CC=C | -7.52% (inactive)

SMILES | inhibition
C#CCOCCOCCOCCNc1nc(N2CCOCC2)nc(N2CCN(C(=O)[C@H](Cc3ccc(O)cc3)n3cc(CCO)nn3)CC2)n1 | -5.39% (inactive)
NS(=O)(=O)c1ccc(NC(=O)COC(=O)C2(c3ccc(F)cc3)CCCC2)cc1 | -6.25% (inactive)
CN(C)CCOC(=O)C(c1ccccc1)C1(O)CCCC1 (stereo not given) | -6.36% (inactive)
CCc1ccccc1NC(=O)/C(=C/c1ccccc1)c1ccccc1 | -13.9% (inactive)
COc1ccc(-c2nnc3n2CCCCC3)cc1 | 2.02% (inactive)
COc1ccc(/C=C/C(=O)c2cc(Br)ccc(=O)c2O)cc1 | 22.1% (active)
CC1CCCN(CC(=O)Nc2cc(Cl)ccc2Oc2ccccc2)C1 (stereo not given) | -6.16% (inactive)
Cc1ccc(CC(=O)N(C)CC(=O)N(CC(C)C)c2c(N)n(CC(C)C)c(=O)[nH]c2=O)cc1C | -2.36% (inactive)
CCCCN(Cc1ccccc1)C(=O)C1CCN(Cc2sccc2C)CC1 | 1.95% (inactive)
c1ccc2c(c1)C(=NC1CCCCC1)NC2=NC1CCCCC1 | 10.2% (inactive)
COc1ccc(C(C(=O)NCc2ccccc2)N(Cc2cccs2)C(=O)c2cnccn2)cc1 (stereo not given) | -0.58% (inactive)
CCOc1ccc(NC(=S)NC(=O)/C=C/c2ccc(OC)cc2)c([N+](=O)[O-])c1 | 2.26% (inactive)
Cc1c(CCOC(=O)CC23CC4CC(CC(C)(C4)C2)C3)sc[n+]1Cc1ccc([N+](=O)[O-])cc1 | 19% (inactive) and 24.3% (active)
CCc1ccc(C(=O)CSc2nnc(C)c(=O)[nH]2)cc1 | -3.63% (inactive)
Nn1c(SCc2ccccc2)nnc1C1CCCCC1 | 7.84% (inactive)
COc1ccc(/C(O)=C2/C(=O)C(=O)N(c3nc(C)c(C)s3)C2c2ccco2)cc1 (stereo not given) | 6.99% (inactive)
COc1cc(/C=C/CNC[C@H]2O[C@@H](n3cnc(C(N)=O)n3)[C@H](O)[C@@H]2O)ccc1O | 9.45% (inactive)
COc1cc(NC(=S)NCCSc2ccc(C)cc2)cc(OC)c1 | -1.88% (inactive)
COc1cc2c(C(=O)N(C)c3cc(Cl)ccc3OC)cn(C)c(=O)c2cc1OC | -8.81% (inactive)
CCN(CCCNC(=O)c1ccc2c(c1)NC(=O)CN2C)c1cccc(C)c1 | 76.6% (active)
N#Cc1ccc(C(=O)OCC(=O)NC(=O)NC2CCCCC2)cc1 | -1.6% (inactive)
CC1=NN(C(C)C)C(=O)C1 | -11.8% (inactive)
CC(=O)c1ccc(N=C2SCCCN2C(=O)C2CCCCC2)cc1 | -0.57% (inactive)
COc1cccc2sc(N(CCCN(C)C)C(=O)C(c3ccccc3)c3ccccc3)nc12 | 43.5% (active)
CC(=O)OCCOCn1cnn2c(=O)c(Br)c(C)nc12 | -1.92% (inactive)
COc1ccc(CN2C(=O)C(CC(=O)NCCN3CCOCC3)CC(C(=O)N(C(C)C)C(C)C)=C2C)cc1 (stereo not given) | -11% (inactive)
COc1ccc(C(=O)CCc2ccccc2O)c(OC)c1 | 0.27% (inactive)
